Laboratory results taken from PubChem BioAssay AID434962 (The Scripps Research Institute Molecular Screening Center, 2010).
Hit rate of the full screen: of about 320,000 compounds, about 1,300 (0.41%) were called active. What follows is part of a selection rich in actives, with near analogues and random picks from the rest. Unmarked numbers belong to inactive results.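 How the source made its calls: active means percent inhibition above the average of all tested compounds plus 3 SD, set per screening campaign (cut at about 16% in these data); inactive means the rest.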

Each compound was assayed against Insulin-degrading enzyme (Homo sapiens) (UniProt P14735) (assay: human IDE inhibitors in live cells, primary screen, fluorescence polarization, HEK cells, FAbetaB substrate (AID 434962;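 further: IDE supplied by intact live HEK cells; FP after avidin binding of uncleaved biotin substrate so inhibition keeps polarization high; 0% = DMSO wells and 100% = 60 µM reference IDE inhibitor Ii1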)). Details: FAbetaB cleavage, at 5.59 µM, stronger effect = higher value.
Insulin-degrading enzyme (Homo sapiens), sequence (P14735 whole entry, looked up): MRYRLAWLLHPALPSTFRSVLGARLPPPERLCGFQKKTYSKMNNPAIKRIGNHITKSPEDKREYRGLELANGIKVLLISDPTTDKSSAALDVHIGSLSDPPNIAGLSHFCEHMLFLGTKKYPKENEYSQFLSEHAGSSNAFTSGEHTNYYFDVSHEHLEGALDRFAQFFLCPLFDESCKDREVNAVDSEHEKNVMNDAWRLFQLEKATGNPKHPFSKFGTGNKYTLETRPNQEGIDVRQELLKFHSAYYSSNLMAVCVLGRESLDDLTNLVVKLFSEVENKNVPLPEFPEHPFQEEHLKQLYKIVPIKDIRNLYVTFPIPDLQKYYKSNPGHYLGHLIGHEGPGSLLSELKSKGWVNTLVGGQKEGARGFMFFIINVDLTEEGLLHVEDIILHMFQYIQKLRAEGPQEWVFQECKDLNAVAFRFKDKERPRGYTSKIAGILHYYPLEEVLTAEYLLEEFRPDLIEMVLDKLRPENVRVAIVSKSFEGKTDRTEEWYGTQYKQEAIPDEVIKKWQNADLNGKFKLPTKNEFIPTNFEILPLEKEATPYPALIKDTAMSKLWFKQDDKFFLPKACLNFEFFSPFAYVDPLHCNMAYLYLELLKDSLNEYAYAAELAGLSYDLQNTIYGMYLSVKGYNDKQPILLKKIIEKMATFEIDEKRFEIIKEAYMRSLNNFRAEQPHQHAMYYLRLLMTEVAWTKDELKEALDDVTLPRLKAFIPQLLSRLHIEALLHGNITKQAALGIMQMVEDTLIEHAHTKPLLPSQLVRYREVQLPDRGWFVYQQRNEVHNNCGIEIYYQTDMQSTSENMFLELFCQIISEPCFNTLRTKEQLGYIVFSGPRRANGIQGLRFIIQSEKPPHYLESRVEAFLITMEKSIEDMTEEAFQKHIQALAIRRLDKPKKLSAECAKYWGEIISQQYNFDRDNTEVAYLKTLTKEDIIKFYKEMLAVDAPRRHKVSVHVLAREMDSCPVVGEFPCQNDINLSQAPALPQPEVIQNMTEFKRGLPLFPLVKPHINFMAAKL

| Compound | inhibition |
| --- | --- |
| CCN(CC)C(=O)CSC(Nc1cccc(F)c1)=C(C#N)C#N | 31.4% (active) |
| Cc1cccc(CSc2ccc(-c3cccs3)nn2)c1 | 4.68% |
| Cn1c2ccccc2c2cc(/C=C(\NC(=O)c3ccccc3)C(=O)NCC(=O)O)ccc21 | 32.5% (active) |
| COc1ccc(Br)cc1C(=O)Nc1cccc(C)c1C | 2.56% |
| Cn1cncc1C#Cc1c(-c2ccsc2)sc2ccccc12 | 2.04% |
| Nc1nc(Br)c2ccccc2c1-c1ccc(F)cc1 | -4.68% |
| Cc1cc(OCC(=O)N2CCN(c3ncccn3)CC2)ccc1Cl | -0.8% |
| Cc1[nH]c2ccccc2c1/C=C(/C#N)C(=O)NC(C)C | -1.7% |
| CC(=O)N(C1=C(Cl)C(=O)c2ccccc2C1=O)c1ccc(C(=O)O)cc1 | 98.9% (active) |
| NC(=O)c1cc2ccccc2o/c1=N/NC(=O)c1cccc(F)c1 | 7.74% |
| Cc1noc(C)c1S(=O)(=O)N(C)Cc1ccccc1 | 1.11% |
| Cn1c(NC(=O)c2ccco2)c(-c2ccccc2Cl)c(=O)c2ccccc21 | -1.57% |
| COc1ccc(CNC(=O)/C(C#N)=C/c2cccc(OC)c2OC)cc1 | 2.96% |
| Cc1ccc(NC2CCCN(C(=O)CCC3(C)CC3)C2)cc1C (stereo unspecified) | 2.09% |
| COc1ccc(/C=C(\NC(=O)c2ccccc2)C(=O)NCCN2CCOCC2)cc1OC | 0.14% |
| COc1cc(/C=C2/SC(=S)N(Cc3ccccc3)C2=O)cc(OC)c1O | 68.4% (active) |
| C=CCn1c(SCCOc2ccc(OC)cc2)nnc1C(NC(=O)c1ccc(OC)cc1)C(C)C (stereo unspecified) | 0.39% |
| COc1ccc(C2C=C(c3ccc(Br)cc3)Nc3nc(NS(C)(=O)=O)nn32)cc1 (stereo unspecified) | 76.7% (active) |
| O=C(NC1CCCC1)C(=O)c1c[nH]c2ccccc12 | 3.35% |
| O=C(NCCC1CCCCN1S(=O)(=O)c1ccccc1)C(=O)NCC1CCCO1 (stereo unspecified) | 3.94% |
| CCCNC(=O)N1CCN(C(=O)NCCC)CC1 | 4.47% |
| Cc1ccc2c(c1)c1ncnc(N3CCc4ccccc4C3)c1n2C | 39.7% (active) |
| COc1ccc(CCNC(=O)CC2SC(=Nc3cc(C)cc(C)c3)NC2=O)cc1OC (stereo unspecified) | 2.28% |

| Compound | inhibition |
| --- | --- |
| N#CC1=C(N)Oc2c(ccc3cccnc23)C1c1ccncc1 (stereo unspecified) | 0.4% |
| O=C(Nc1cccc(NC(=O)N2CCN(c3ccccc3)CC2)c1)N1CCN(c2ccccc2)CC1 | 3.98% |
| CC(C)COc1ccc(C(=O)NNC(=O)CCC(=O)c2cccs2)cc1 | -2.82% |
| COc1cccc(CNC(=O)Cn2c(=O)oc3cc(S(=O)(=O)N4CCCCC4)ccc32)c1 | 4.33% |
| Cc1ccnc(N2CCCC(C(=O)NC3CC3)C2)n1 (stereo unspecified) | 1.69% |
| Cc1ccc(-c2cc(C(=O)N3CCc4ccccc4C3)no2)cc1 | -0.51% |
| N#CCc1ccc(OC(=O)c2cccnc2)cc1 | -4.29% |
| Cc1ccnc(-n2sc3ccccc3c2=O)n1 | 57.8% (active) |
| COC(=O)Nc1ccc(S(=O)(=O)Nc2cc(OC)nc(OC)n2)cc1 | 0.87% |
| CCOC(=O)c1nn(-c2cccc(C)c2)cc1C(=O)c1ccccc1 | -1.22% |
| CCn1c(C)c(C)c2cc(C(=O)N3CCN(c4cccc(C)c4C)CC3)ccc21 | -0.11% |
| Cc1cc(N2C(=O)C(O)=C(C(=O)c3ccc(C)o3)C2c2ccc(OCc3ccccc3)cc2)no1 (stereo unspecified) | -9.32% |
| CCOc1cc(C(=O)Nc2ncccn2)cc(OCC)c1OCC | -0.15% |
| COc1ccc(C)cc1NC(=O)c1cc(-c2ccccc2)nc2c1cnn2C(C)C | 1.05% |
| O=C(Cn1nnc2ccccc2c1=O)Nc1cc(C(F)(F)F)ccc1N1CCOCC1 | 6.97% |
| Cc1ccc(S(=O)(=O)N2CCN(CC(=O)N/N=C/c3ccc(Br)s3)CC2)cc1 | 2.15% |
| O=C(Nc1ccc(Cl)c(Cl)c1)N1CC=C(c2ccccc2)CC1 | 19.1% (active) |
| C=CCN1C(=O)C2(OCCCO2)c2cccc(Cl)c21 | 1.02% |
| CN1/C(=c2/s/c(=C3/C(=O)N(c4ccccc4)NC3=Nc3ccccc3)n(C)c2=O)C(C)(C)c2ccccc21 | 27% (active) |
| COC(=O)c1sccc1-n1cccc1C(=O)C(=O)N1CCCCC1 | -0.4% |
| O=C1NC(c2ccccc2)=NC1(Nc1ccccn1)C(F)(F)F (stereo unspecified) | -2.81% |
| CCOc1cc(/C=C(\C#N)c2nc(-c3cccs3)c(NC(C)=O)s2)ccc1O | 11% |
| CC(=O)[C@@]12O[C@@H]1C[C@H]1[C@@H]3CC[C@H]4C[C@@H](O)CC[C@]4(C)[C@H]3CC[C@@]12C | 0.23% |
